Experimental data reported in PubChem BioAssay (NCATS).
Values joined by “and” are separate entries in the source; they are usually repeats but may differ in a detail not shown here. Equal values may be shown once. Unmarked numbers belong to inactive results. Results filed as inconclusive are left out. Active and inactive are the calls of the source. Calls come from the whole dose curve; as a rule, active = well fitted activation curve with a large enough effect; inconclusive = small, poorly fitted or top-dose-only effect; inactive = flat fitted curve, though single readings scatter.

Tested on: not listed separately
Test: qHTS assay for environmental chemicals that activate the Aryl hydrocarbon Receptor (AhR) signaling pathway (AID 651777); note: nearly all actives have a fitted effect of over 15% in size; note: potency is the fitted concentration of half-maximal effect; for activation: % of control where 0% means no effect
Details: 1A2-DRE human hepatoma cells, luciferase, 24 h; activation: stronger effect = higher value
Summary of the method: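 Concentration–response screening used 1,200 1A2-DRE cells per well, 24 hr compound exposure (37 C, 5% CO2), and One-Glo luminescence as the AhR-driven CYP1A2 reporter signal.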

Compound | activation | Potency
O=C(O)C(Br)CBr (centres undefined) | 2.43% | 
Nc1c(Br)cc([N+](=O)[O-])cc1[N+](=O)[O-] | 3.36% | 
O=[N+]([O-])c1ccccc1CCl | -0.0678% | 
Cc1cc(C)cc(OP(=O)(Oc2cc(C)cc(C)c2)Oc2cc(C)cc(C)c2)c1 | 12.8% | 
N#CC(Br)Br | 1.38% | 
O=C(O)C(Cl)Br (centres undefined) | 0.968% | 
COP(=S)(OC)SCn1nnc2ccccc2c1=O | 2.58% and 5.04% | 
Nc1ccc([N+](=O)[O-])cc1N | 1.47% and 1.07% | 
O=C(O)c1cccc(Cl)c1 | 0.728% | 
Cc1cc(N=Nc2ccccc2C)ccc1N |  | 44.7 µM (active)
OCCCCO | -0.427% | 
O=[N+]([O-])c1cc(Cl)c(Cl)c(Cl)c1 | 0.049% | 
CC(C)(COCC1CO1)COCC1CO1 (centres undefined) | -0.0471% | 
Cc1ccc2c(c1N)C(=O)c1ccccc1C2=O |  | 28.2 µM (active)
COc1ccccc1N | -0.373% | 
CC(C)(C)OOC(=O)c1ccccc1 | -1.19% and 0.23% | 
c1ccc(N=NNc2ccccc2)cc1 |  | 12.6 µM (active) and 1.41 µM (active)
COC(C)(C)C | -1.78% | 
C(CCOCC1CO1)COCC1CO1 (centres undefined) | 0.374% | 
CN(C)c1ccc(N)cc1 |  | 44.7 µM (active)

Biological target: Peroxisome proliferator-activated receptor alpha (Homo sapiens) (UniProt Q07869)
Test: qHTS assay for small molecule agonists of the peroxisome proliferator-activated receptor alpha (PPARalpha) signaling pathway (AID 651778); note: % of control where 0% means no effect
Details: PathHunter PPARalpha complementation, chemiluminescence, 6 h; stronger effect = higher value
Summary of the method: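 Cells plated at 2,000/well and held overnight at 37 C, 5% CO2, then compound added by pin tool for 6 hr; after PathHunter detection reagent and 60 min at room temperature, chemiluminescence from enzyme complementation was read.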

Chain of Peroxisome proliferator-activated receptor alpha (Homo sapiens) (Q07869 whole entry, looked up): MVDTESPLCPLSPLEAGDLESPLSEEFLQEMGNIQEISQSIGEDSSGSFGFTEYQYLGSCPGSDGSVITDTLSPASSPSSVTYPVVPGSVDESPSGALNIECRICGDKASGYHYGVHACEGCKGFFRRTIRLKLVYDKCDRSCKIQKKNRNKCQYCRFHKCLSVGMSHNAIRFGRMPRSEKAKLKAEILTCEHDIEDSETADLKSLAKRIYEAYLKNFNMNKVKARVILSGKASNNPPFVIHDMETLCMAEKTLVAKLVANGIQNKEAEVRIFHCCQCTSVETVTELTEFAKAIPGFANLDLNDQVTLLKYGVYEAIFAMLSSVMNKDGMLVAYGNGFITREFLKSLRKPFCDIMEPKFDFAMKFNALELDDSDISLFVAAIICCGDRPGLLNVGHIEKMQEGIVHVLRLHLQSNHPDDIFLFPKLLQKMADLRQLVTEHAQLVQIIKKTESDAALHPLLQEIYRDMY

Compound | max response
O=C(O)C(Br)Br | 14.7%
Cc1ccc(OP(=O)(Oc2ccc(C)cc2)Oc2ccc(C)cc2)cc1 | -4.04% and -0.382%
Nc1ccc(Cc2ccc(N)c(Cl)c2)cc1Cl | 2.66%
CN(C)c1ccc(N(C)C)cc1 | -4.1%
Brc1ccc(Oc2ccc(Br)cc2Br)c(Br)c1 | 6.57%
O=[N+]([O-])c1c(Cl)c(Cl)c(Cl)c(Cl)c1Cl | 3.1% and -1.25%
CN1CSC(=S)N(C)C1 | -4.77% and -6.32%
ClCC(Cl)Cl | 4.99%
C=CC(=O)OCCO | 5.17%
CC(C)Br | -8.27%
O=[N+]([O-])c1ccc(O)c([N+](=O)[O-])c1 | -7.09%
CC(C)[N+](=O)[O-] | -6.42%
CCCC[N+](=O)[O-] | 1.08%
Cc1cc(-c2cc(C)c(N)c(C)c2)cc(C)c1N | -3.9%
Nc1cc(Cl)ccc1O | 0.902%
CCN(N=O)C(N)=O | 1.39%
N#CC(Cl)(Cl)Cl | 9.56%
CCCCC(CC)COC(=O)c1ccc(C(=O)OCC(CC)CCCC)c(C(=O)OCC(CC)CCCC)c1 (centres undefined) | -3.57%
O=C(O)C(Br)CBr (centres undefined) | 1.03%
Nc1c(Br)cc([N+](=O)[O-])cc1[N+](=O)[O-] | -5.44%

Compound | max response
O=[N+]([O-])c1ccccc1CCl | -1.86%
Cc1cc(C)cc(OP(=O)(Oc2cc(C)cc(C)c2)Oc2cc(C)cc(C)c2)c1 | -0.353%
N#CC(Br)Br | -1.13%
O=C(O)C(Cl)Br (centres undefined) | -0.46%
COP(=S)(OC)SCn1nnc2ccccc2c1=O | -5.24% and -2.4%
Nc1ccc([N+](=O)[O-])cc1N | -9.77% and -2.05%
O=C(O)c1cccc(Cl)c1 | -1.81%
Cc1cc(N=Nc2ccccc2C)ccc1N | -6.65% and -1.39%
OCCCCO | -0.393%
O=[N+]([O-])c1cc(Cl)c(Cl)c(Cl)c1 | -4.23%
CC(C)(COCC1CO1)COCC1CO1 (centres undefined) | -0.497%
Cc1ccc2c(c1N)C(=O)c1ccccc1C2=O | -8.43% and -4.54%
COc1ccccc1N | -0.908%
CC(C)(C)OOC(=O)c1ccccc1 | -5.26% and -0.274%
c1ccc(N=NNc2ccccc2)cc1 | -1.28% and 2.45%
COC(C)(C)C | -1.3%
C(CCOCC1CO1)COCC1CO1 (centres undefined) | -0.765%
CN(C)c1ccc(N)cc1 | 11.3%
O=[N+]([O-])/C=C/c1ccccc1 | -1.42%
